The values that follow come from PubChem BioAssay (EPA / NIEHS).

Molecules are shown by their SMILES. Several values for one entry are separate records, joined by “and”; a condition that tells them apart may be missing. Equal entries are not always repeated. Where a structure was tested more than once in an assay, its records may differ in their call. Activity calls are given as the source filed them. How the source made its calls: active means hit-call score of the fitted dose curve at least 0.9, where 1 is the maximum; inactive means score below 0.9.

What all share (settings): primary human HUVEC with PBMC; actives raise or lower the signal
Read-out in assay [1]: Monocyte Chemoattractant Protein-1 (MCP1), CCL2 (gene 6347)
In words: BSK_LPS_MCP1: BioMAP Diversity Plus: LPS Assay for Monocyte Chemoattractant Protein-1 (MCP1) Biomarker Activity (AID 2283081).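 On AC50: co-culture stimulated with LPS; secreted MCP-1 protein quantified by ELISA in culture supernatant.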 In outline: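 HUVEC plus PBMC co-culture (human primary cells, LPS system) exposed to test chemical for 24 h; MCP-1 measured by ELISA. Bidirectional curve fitting against DMSO baseline; parallel SRB total-protein staining flags overt cytotoxicity.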

A short description of assay [2]: BSK_LPS_PGE2: BioMAP Diversity Plus: LPS Assay for Prostaglandin E2 (PGE2) Biomarker Activity (AID 2283082).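 On AC50: secreted prostaglandin E2 measured by ELISA in LPS-stimulated co-culture.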 In outline:
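Primary human endothelial cells and blood mononuclear cells, co-cultured with LPS, receive test chemical; PGE2 ELISA follows at 24 h, with SRB-stained parallel cultures flagging cytotoxicity.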

Read-out in assay [3]: Macrophage colony-stimulating factor (MCSF), CSF1 (gene 1435)
In words: BSK_LPS_MCSF: BioMAP Diversity Plus: LPS Assay for Macrophage colony-stimulating factor (MCSF) Biomarker Activity (AID 2283083). In outline: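 Human umbilical vein endothelial cells co-cultured with peripheral blood mononuclear cells were exposed to compound for 24 h. M-CSF levels were measured by ELISA, and bidirectional curve fitting used DMSO as the negative control and baseline.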

Read-out in assay [4]: Tissue Factor, F3 (gene 2152)
Kind of assay: BSK_LPS_TissueFactor: BioMAP Diversity Plus: LPS Assay for Tissue Factor Biomarker Activity (AID 2283084). The method, boiled down: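 Human umbilical vein endothelial cells co-cultured with peripheral blood mononuclear cells were dosed and stimulated with LPS. Cell-surface CD142 was quantified by ELISA at 24 h. Activity was fitted bidirectionally against DMSO baseline.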

Read-out in assay [5]: Tumor necrosis factor (Homo sapiens) (UniProt P01375)
Kind of assay: BSK_LPS_TNFa: BioMAP Diversity Plus: LPS Assay for Tumour Necrosis Factor alpha (TNFa) Biomarker Activity (AID 2283085).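 On AC50: TNFa protein level quantified by ELISA in the co-culture.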 In outline:
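ELISA-based TNFa endpoint in a human endothelial–PBMC co-culture sampled 24 h post-exposure. Curves were fitted in both directions using DMSO as baseline of activity.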

Read-out in assay [6]: Vascular cell adhesion molecule 1 (VCAM1), VCAM1 (gene 7412)
Kind of assay: BSK_LPS_VCAM1: BioMAP Diversity Plus: LPS Assay for Vascular cell adhesion molecule 1 (VCAM1) Biomarker Activity (AID 2283086). In outline: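 Measured by ELISA: VCAM-1 in LPS-activated HUVEC/PBMC co-cultures 24 h after treatment. Values reflect bidirectional fitting with DMSO as baseline.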

Read-out in assay [7]: CD38, CD38 (gene 952)
In words: BSK_SAg_CD38: BioMAP Diversity Plus: SAg Assay for CD38 Biomarker Activity (AID 2283087). The method, boiled down: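 Measures CD38 on a human endothelial/PBMC co-culture driven by SEB and TSST-1, 24 h after compound exposure, using ELISA with fluorescence detection; DMSO defines baseline for bidirectional curve fitting.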

Read-out in assay [8]: CD40, CD40 (gene 958)
In words: BSK_SAg_CD40: BioMAP Diversity Plus: SAg Assay for CD40 Biomarker Activity (AID 2283088). In outline:
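Human umbilical vein endothelial cells co-cultured with PBMC; CD40 levels measured by ELISA with fluorescence read-out 24 h after chemical dosing. Gain or loss of signal fitted bidirectionally against DMSO baseline.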

Read-out in assay [9]: Monocyte Chemoattractant Protein-1 (MCP1), CCL2 (gene 6347)
In words: BSK_SAg_MCP1: BioMAP Diversity Plus: SAg Assay for Monocyte Chemoattractant Protein-1 (MCP1) Biomarker Activity (AID 2283090). In outline: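 Values derive from bidirectional fitting of ELISA-measured MCP1 against DMSO controls. Readings were taken 24 h after dosing human vascular endothelial cells co-cultured with peripheral blood mononuclear cells under superantigen stimulation.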

Read-out in assay [10]: CD69, CD69 (gene 969)
In words: BSK_SAg_CD69: BioMAP Diversity Plus: SAg Assay for CD69 Biomarker Activity (AID 2283089).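 On AC50: cell surface CD69 protein quantified by ELISA with fluorescence detection.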 The method, boiled down:
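Values derive from bidirectional fitting relative to DMSO vehicle. Cells: umbilical vein endothelium plus peripheral blood mononuclear cells, treated 24 h before fluorescent ELISA for CD69.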

Chain of Tumor necrosis factor (Homo sapiens) (P01375 whole entry, looked up): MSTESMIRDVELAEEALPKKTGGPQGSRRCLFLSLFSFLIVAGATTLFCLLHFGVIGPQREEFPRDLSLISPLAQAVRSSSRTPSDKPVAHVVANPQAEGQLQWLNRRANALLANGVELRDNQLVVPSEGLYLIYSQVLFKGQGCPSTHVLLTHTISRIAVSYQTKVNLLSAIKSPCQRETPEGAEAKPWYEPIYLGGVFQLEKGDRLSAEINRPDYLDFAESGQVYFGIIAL

In the case of `O=S(=O)(OCC(F)(F)F)C(F)(F)C(F)(F)C(F)(F)C(F)(F)F`, the AC50 in assay [1] is 20.6 µM (active); in assay [4], 9.88 µM (active); in [5] it was 43.7 µM (active) and 16.3 µM (active). In addition, the result in assay [1], in [2], in assay [3], in assay [4], in assay [6] and in [7] was inactive. Besides, the outcome in assay [8] and in [9] was inactive.

For `O=C(Cl)C(F)(F)C(F)(F)C(F)(F)C(F)(F)C(F)(F)C(F)(F)C(F)(F)F`, the result in assay [1], in assay [2], in assay [3], in assay [4], in assay [5] and in assay [6] was inactive. In addition, the outcome in [7], in assay [8] and in [9] was inactive.

Take `COC(F)(C(F)F)C(F)(F)F` (configuration not stated): the result in assay [1], in assay [2], in assay [3], in assay [4], in [5] and in assay [6] was inactive. The outcome in [7], in assay [8] and in assay [9] was inactive.

With `O=C=NCc1cccc(CN=C=O)c1`, the outcome in assay [1], in assay [2], in [3], in [4], in assay [5] and in assay [6] was inactive. Besides, the outcome in [7], in assay [8], in assay [10] and in [9] was inactive.

With `Cc1ccc(O)c(-n2nc3ccccc3n2)c1`, the result in assay [1], in assay [2], in [3], in [4], in assay [6] and in assay [7] was inactive. Further, the outcome in assay [8], in [10] and in assay [9] was inactive. Further, the AC50 in [5] was 1.8 µM (active).

On to `O=S(=O)(Cl)C(F)(F)C(F)(F)C(F)(F)C(F)(F)C(F)(F)C(F)(F)C(F)(F)C(F)(F)F`, for which the outcome in assay [1], in assay [3], in assay [4], in [5], in [6] and in assay [7] was inactive. Besides, the result in [8] and in [9] was inactive. For the same compound, the concentration at half-maximal activity (AC50) in assay [2] was 46.8 µM (active) and 42.8 µM (active).

As for `O=S(=O)(O)CCC(F)(F)C(F)(F)C(F)(F)C(F)(F)F`, the result in assay [1], in assay [2], in assay [3], in [4], in assay [5] and in [6] was inactive. In addition, the outcome in assay [7], in [8] and in assay [9] was inactive.

For the compound `CCOC(C=C(C)CCC=C(C)C)OCC`, the AC50 in assay [1] is 20 µM (active); in assay [3] it was 33.1 µM (active); in assay [4], 30.5 µM (active); in assay [6], 31.7 µM (active); in assay [8], 3.97 µM (active). The outcome in [2], in assay [5], in assay [7] and in assay [9] was inactive.

`CC(C)(C)c1cc(CCC(=O)NCCCCCCNC(=O)CCc2cc(C(C)(C)C)c(O)c(C(C)(C)C)c2)cc(C(C)(C)C)c1O`: the result in assay [1], in [2], in assay [3], in assay [4], in assay [5] and in [6] was inactive. Moreover, the result in assay [7], in [8], in assay [10] and in assay [9] was inactive.

On to `C=C(C)C(=O)OCC(F)(F)C(F)(F)C(F)(F)C(F)F`, for which the result in [1], in assay [2], in [3], in assay [4], in assay [5] and in [6] was inactive. The outcome in assay [7], in assay [8] and in assay [9] was inactive. Moreover, the concentration at half-maximal activity (AC50) in assay [3] was 0.646 µM (active).

On to `CN(C(=O)C(F)(F)C(F)(F)C(F)(F)F)[Si](C)(C)C`, for which the outcome in assay [1], in assay [2], in assay [3], in assay [4], in [5] and in [6] was inactive. The result in assay [7], in assay [8], in [10] and in [9] was inactive.

For `C[C@]12CC[C@H]3C(=CCc4cc(O)ccc43)[C@@H]1CCC2=O`, the result in [1], in [2], in assay [3], in assay [4], in [5] and in assay [6] was inactive. For the same compound, the result in [7], in assay [8] and in assay [9] was inactive.

As to `CO[Si](C)(CCC(F)(F)C(F)(F)C(F)(F)C(F)(F)C(F)(F)C(F)(F)F)OC`, the result in assay [1], in [2], in assay [3], in assay [4], in assay [5] and in [6] was inactive. Further, the result in [7], in assay [8] and in [9] was inactive.

In the case of `O=C(O)C(F)(F)C(F)(F)C(F)(F)C(F)(F)C(F)(F)C(F)(F)C(F)F`, the result in assay [1], in assay [2], in assay [3], in assay [4], in assay [5] and in assay [6] was inactive. Further, the result in assay [7], in assay [8] and in [9] was inactive.

On to `C=CC(=O)OCCC(F)(F)C(F)(F)C(F)(F)C(F)(F)F`, for which the outcome in [1], in [2], in assay [3] and in assay [4] was inactive. The AC50 was 30 µM (active) in assay [4]; 32.7 µM (active) and 15.7 µM (active) in assay [6]; 47.8 µM (active) and 30 µM (active) in assay [7]; 30 µM (active) in assay [8]; 28 µM (active) and 30.9 µM (active) in assay [10]; 19.4 µM (active) and 14.4 µM (active) in [9].

Turning to `NC(=O)C(F)(F)C(F)(F)C(F)(F)C(F)F`, the result in [1], in assay [2], in assay [3], in [4], in assay [5] and in assay [6] was inactive. The result in assay [7], in assay [8] and in assay [9] was inactive.

As a reminder, the AC50 is the midpoint of the concentration-response curve, whichever way the signal moves.
